# In the supplement of paper PMC4022240:
# ± gives the standard deviation.
# T1: HaloTag-ATRX ADD domain (163-292)
# T1 chain: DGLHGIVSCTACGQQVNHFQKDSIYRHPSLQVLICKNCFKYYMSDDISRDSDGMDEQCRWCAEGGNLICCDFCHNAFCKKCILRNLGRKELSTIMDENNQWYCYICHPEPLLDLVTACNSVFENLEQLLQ
# Columns and labels:
# Test in all cases: peptide microarray binding signal (635 nm), min-max normalized on array (fraction of array maximum); higher = stronger binding
# Conditions in all cases: peptide region: H3 5-17
# [1] = biological target: T1, HaloTag-ATRX ADD domain (163-292)
# Summary of the method: (§1)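 Arrays carried histone 13-mer peptide–cellulose conjugates printed in triplicate on nitrocellulose alongside a Cy3 tracer. After overnight blocking at 4°C, they were incubated for 1 h at 4°C with biotin-labelled HaloTag reader fusions (10 nM to 1 μM) plus streptavidin-Alexa Fluor 647, or with rabbit histone antibodies (1:10,000 to 1:2,000) plus anti-rabbit Alexa 647. Scanning on an Axon GenePix 4000B used 635 nm for signal and 532 nm for misprints. The binding signal reported is each triplicate's mean spot intensity after per-library min-max scaling.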
# [2] = biological target: HaloTag-ING2 PHD (mouse Ing2 200-280)
# Summary of the method: as §1
# [3] = biological target: anti-H3K4me3 antibody ab8580
# Summary of the method: as §1
# [4] = biological target: anti-H3K9me3 antibody ab8898
# Summary of the method: as §1
# [5] = peptide modifications: H3K9ac, binder concentration: 1:2,000 dilution
# [6] = peptide modifications: H3K9ac, binder concentration: 1:10,000 dilution
# [7] = peptide modifications: H3K9me1 H3K14ac, binder concentration: 1:2,000 dilution
# [8] = peptide modifications: H3K9me1 H3K14ac, binder concentration: 1:10,000 dilution
# [9] = peptide modifications: H3K9me1, binder concentration: 1:2,000 dilution
# [10] = peptide modifications: H3K9me1, binder concentration: 1:10,000 dilution
# [11] = peptide modifications: H3K9me1 H3K14me3, binder concentration: 1:2,000 dilution
# [12] = peptide modifications: H3K9me1 H3K14me3, binder concentration: 1:10,000 dilution
# [13] = peptide modifications: H3K9me1 H3K14me2, binder concentration: 1:2,000 dilution
# [14] = peptide modifications: H3K9me1 H3K14me2, binder concentration: 1:10,000 dilution
# [15] = peptide modifications: H3K9me1 H3K14me1, binder concentration: 1:2,000 dilution
# [16] = peptide modifications: H3K9me1 H3K14me1, binder concentration: 1:10,000 dilution
# [17] = peptide modifications: H3K9me1 H3S10ph, binder concentration: 1:2,000 dilution
# [18] = peptide modifications: H3K9me1 H3S10ph, binder concentration: 1:10,000 dilution
# [19] = peptide modifications: H3K9ac H3S10ph, binder concentration: 1:2,000 dilution
# [20] = peptide modifications: H3K9ac H3S10ph, binder concentration: 1:10,000 dilution
# [21] = peptide modifications: H3K9ac H3K14me3, binder concentration: 1:2,000 dilution
# [22] = peptide modifications: H3K9ac H3K14me3, binder concentration: 1:10,000 dilution
# [23] = peptide modifications: H3K9ac H3T11ph, binder concentration: 1:2,000 dilution
# [24] = peptide modifications: H3K9ac H3T11ph, binder concentration: 1:10,000 dilution
binder,measurement,setting,value
QTARKSTGGKAPR [H3 5-17 Q T A R Kac S T G G K A P R],peptide microarray binding signal,"[1]; peptide modifications: H3K9ac, binder concentration: 50 nM",0.00263 ± 0.00033
same,peptide microarray binding signal,"[1]; peptide modifications: H3K9ac, binder concentration: 500 nM",0.00271 ± 0.00021
same,peptide microarray binding signal,"[2]; peptide modifications: H3K9ac, binder concentration: 10 nM",0.00352 ± 5e-05
same,peptide microarray binding signal,"[2]; peptide modifications: H3K9ac, binder concentration: 100 nM",0.002055 ± 2e-05
same,peptide microarray binding signal,[3]; [5],0.00123 ± 0.0001
same,peptide microarray binding signal,[3]; [6],0.00245 ± 0.00036
same,peptide microarray binding signal,[4]; [5],0.0011 ± 6.7e-05
same,peptide microarray binding signal,[4]; [6],0.00167 ± 7.4e-05
QTARKSTGGKAPR [H3 5-17 Q T A R Kme S T G G Kac A P R],peptide microarray binding signal,"[1]; peptide modifications: H3K9me1 H3K14ac, binder concentration: 50 nM",0.00661 ± 0.00012
same,peptide microarray binding signal,"[1]; peptide modifications: H3K9me1 H3K14ac, binder concentration: 500 nM",0.0218 ± 0.0024
same,peptide microarray binding signal,"[2]; peptide modifications: H3K9me1 H3K14ac, binder concentration: 10 nM",0.0233 ± 0.0035
same,peptide microarray binding signal,"[2]; peptide modifications: H3K9me1 H3K14ac, binder concentration: 100 nM",0.0424 ± 0.0029
same,peptide microarray binding signal,[3]; [7],0.00255 ± 0.00039
same,peptide microarray binding signal,[3]; [8],0.00228 ± 0.00016
same,peptide microarray binding signal,[4]; [7],0.0548 ± 0.0034
same,peptide microarray binding signal,[4]; [8],0.016 ± 0.00023
QTARKSTGGKAPR [H3 5-17 Q T A R Kme S T G G K A P R],peptide microarray binding signal,"[1]; peptide modifications: H3K9me1, binder concentration: 50 nM",0.00445 ± 0.00012
same,peptide microarray binding signal,"[1]; peptide modifications: H3K9me1, binder concentration: 500 nM",0.00171 ± 7.9e-05
same,peptide microarray binding signal,"[2]; peptide modifications: H3K9me1, binder concentration: 10 nM",0.00448 ± 0.00018
same,peptide microarray binding signal,"[2]; peptide modifications: H3K9me1, binder concentration: 100 nM",0.002055 ± 2e-05
same,peptide microarray binding signal,[3]; [9],0.000642 ± 1.6e-05
same,peptide microarray binding signal,[3]; [10],0.0139 ± 0.012
same,peptide microarray binding signal,[4]; [9],0.0007551 ± 6.5e-06
same,peptide microarray binding signal,[4]; [10],0.00121 ± 2.4e-05
QTARKSTGGKAPR [H3 5-17 Q T A R Kme S T G G Kme3 A P R],peptide microarray binding signal,"[1]; peptide modifications: H3K9me1 H3K14me3, binder concentration: 50 nM",0.00611 ± 0.00085
same,peptide microarray binding signal,"[1]; peptide modifications: H3K9me1 H3K14me3, binder concentration: 500 nM",0.011 ± 0.0017
same,peptide microarray binding signal,"[2]; peptide modifications: H3K9me1 H3K14me3, binder concentration: 10 nM",0.018 ± 0.003
same,peptide microarray binding signal,"[2]; peptide modifications: H3K9me1 H3K14me3, binder concentration: 100 nM",0.00935 ± 0.0036
same,peptide microarray binding signal,[3]; [11],0.0233 ± 0.01
same,peptide microarray binding signal,[3]; [12],0.0338 ± 0.015
same,peptide microarray binding signal,[4]; [11],0.0215 ± 0.0054
same,peptide microarray binding signal,[4]; [12],0.016 ± 0.0043
QTARKSTGGKAPR [H3 5-17 Q T A R Kme S T G G Kme2 A P R],peptide microarray binding signal,"[1]; peptide modifications: H3K9me1 H3K14me2, binder concentration: 50 nM",0.004514 ± 3.4e-05
same,peptide microarray binding signal,"[1]; peptide modifications: H3K9me1 H3K14me2, binder concentration: 500 nM",0.00667 ± 0.00028
same,peptide microarray binding signal,"[2]; peptide modifications: H3K9me1 H3K14me2, binder concentration: 10 nM",0.00555 ± 0.0003
same,peptide microarray binding signal,"[2]; peptide modifications: H3K9me1 H3K14me2, binder concentration: 100 nM",0.00595 ± 0.00024
same,peptide microarray binding signal,[3]; [13],0.00206 ± 0.00041
same,peptide microarray binding signal,[3]; [14],0.00211 ± 0.00015
same,peptide microarray binding signal,[4]; [13],0.00979 ± 0.0019
same,peptide microarray binding signal,[4]; [14],0.00352 ± 0.00022
QTARKSTGGKAPR [H3 5-17 Q T A R Kme S T G G Kme A P R],peptide microarray binding signal,"[1]; peptide modifications: H3K9me1 H3K14me1, binder concentration: 50 nM",0.00339 ± 6.1e-05
same,peptide microarray binding signal,"[1]; peptide modifications: H3K9me1 H3K14me1, binder concentration: 500 nM",0.00657 ± 6.6e-05
same,peptide microarray binding signal,"[2]; peptide modifications: H3K9me1 H3K14me1, binder concentration: 10 nM",0.00388 ± 5.4e-05
same,peptide microarray binding signal,"[2]; peptide modifications: H3K9me1 H3K14me1, binder concentration: 100 nM",0.0145 ± 0.0038
same,peptide microarray binding signal,[3]; [15],0.00068 ± 1.9e-05
same,peptide microarray binding signal,[3]; [16],0.000571 ± 1.1e-05
same,peptide microarray binding signal,[4]; [15],0.0061 ± 0.0011
same,peptide microarray binding signal,[4]; [16],0.00283 ± 0.00027
QTARKSTGGKAPR [H3 5-17 Q T A R Kme Sph T G G K A P R],peptide microarray binding signal,"[1]; peptide modifications: H3K9me1 H3S10ph, binder concentration: 50 nM",0.0069 ± 0.00042
same,peptide microarray binding signal,"[1]; peptide modifications: H3K9me1 H3S10ph, binder concentration: 500 nM",0.0164 ± 0.0026
same,peptide microarray binding signal,"[2]; peptide modifications: H3K9me1 H3S10ph, binder concentration: 10 nM",0.0181 ± 0.0013
same,peptide microarray binding signal,"[2]; peptide modifications: H3K9me1 H3S10ph, binder concentration: 100 nM",0.0405 ± 0.00099
same,peptide microarray binding signal,[3]; [17],0.00281 ± 0.00031
same,peptide microarray binding signal,[3]; [18],0.0028 ± 0.00019
same,peptide microarray binding signal,[4]; [17],0.0251 ± 0.0037
same,peptide microarray binding signal,[4]; [18],0.00865 ± 0.0014
QTARKSTGGKAPR [H3 5-17 Q T A R Kac Sph T G G K A P R],peptide microarray binding signal,"[1]; peptide modifications: H3K9ac H3S10ph, binder concentration: 50 nM",0.00592 ± 8.9e-05
same,peptide microarray binding signal,"[1]; peptide modifications: H3K9ac H3S10ph, binder concentration: 500 nM",0.0176 ± 0.0016
same,peptide microarray binding signal,"[2]; peptide modifications: H3K9ac H3S10ph, binder concentration: 10 nM",0.00507 ± 0.00017
same,peptide microarray binding signal,"[2]; peptide modifications: H3K9ac H3S10ph, binder concentration: 100 nM",0.0274 ± 0.0063
same,peptide microarray binding signal,[3]; [19],0.0005474 ± 5.3e-06
same,peptide microarray binding signal,[3]; [20],0.000514 ± 1.5e-05
same,peptide microarray binding signal,[4]; [19],0.00667 ± 0.00058
same,peptide microarray binding signal,[4]; [20],0.00265 ± 0.00012
QTARKSTGGKAPR [H3 5-17 Q T A R Kac S T G G Kme3 A P R],peptide microarray binding signal,"[1]; peptide modifications: H3K9ac H3K14me3, binder concentration: 50 nM",0.00755 ± 0.00045
same,peptide microarray binding signal,"[1]; peptide modifications: H3K9ac H3K14me3, binder concentration: 500 nM",0.0117 ± 0.00052
same,peptide microarray binding signal,"[2]; peptide modifications: H3K9ac H3K14me3, binder concentration: 10 nM",0.00758 ± 0.00031
same,peptide microarray binding signal,"[2]; peptide modifications: H3K9ac H3K14me3, binder concentration: 100 nM",0.00957 ± 0.00088
same,peptide microarray binding signal,[3]; [21],0.0161 ± 0.0026
same,peptide microarray binding signal,[3]; [22],0.0127 ± 0.0015
same,peptide microarray binding signal,[4]; [21],0.0416 ± 0.0084
same,peptide microarray binding signal,[4]; [22],0.0649 ± 0.082
QTARKSTGGKAPR [H3 5-17 Q T A R Kac S Tph G G K A P R],peptide microarray binding signal,"[1]; peptide modifications: H3K9ac H3T11ph, binder concentration: 50 nM",0.00266 ± 6.1e-05
same,peptide microarray binding signal,"[1]; peptide modifications: H3K9ac H3T11ph, binder concentration: 500 nM",0.0107 ± 0.00079
same,peptide microarray binding signal,"[2]; peptide modifications: H3K9ac H3T11ph, binder concentration: 10 nM",0.00531 ± 0.00025
same,peptide microarray binding signal,"[2]; peptide modifications: H3K9ac H3T11ph, binder concentration: 100 nM",0.0213 ± 0.0014
same,peptide microarray binding signal,[3]; [23],0.000755 ± 2.5e-05
same,peptide microarray binding signal,[3]; [24],0.000171 ± 1.9e-06
same,peptide microarray binding signal,[4]; [23],0.00547 ± 0.00037
same,peptide microarray binding signal,[4]; [24],0.00271 ± 0.00015
